Common to all, as to assay: DAPPL (digital affinity profiling via proximity ligation, sequencing); 10 mM Tris-HCl pH 7.5, 50 mM NaCl, 1 mM DTT, 4% glycerol, room temperature, 30 min; GST-TFs on glutathione beads, 16-mer random dsDNA library, 0.1% formaldehyde crosslink after washing; high values mean tight binding
What all share (conditions): protein: recombinant; tags: N-terminal GST; dsDNA, one strand shown

One assay addresses T1, FLI1 (Homo sapiens, UniProt Q01543 1-452).
T1 sequence: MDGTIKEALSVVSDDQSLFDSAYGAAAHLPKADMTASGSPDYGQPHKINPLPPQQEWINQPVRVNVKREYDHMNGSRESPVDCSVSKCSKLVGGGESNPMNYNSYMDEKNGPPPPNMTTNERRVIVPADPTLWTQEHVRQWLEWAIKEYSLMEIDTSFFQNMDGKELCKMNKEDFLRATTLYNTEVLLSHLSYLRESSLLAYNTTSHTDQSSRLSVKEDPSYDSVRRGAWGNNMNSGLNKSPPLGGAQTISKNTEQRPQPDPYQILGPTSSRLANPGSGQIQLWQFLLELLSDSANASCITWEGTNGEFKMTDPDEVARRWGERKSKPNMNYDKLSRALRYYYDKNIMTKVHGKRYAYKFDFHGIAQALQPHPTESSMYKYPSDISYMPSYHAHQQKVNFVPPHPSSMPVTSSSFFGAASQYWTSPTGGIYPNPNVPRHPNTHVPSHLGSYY
The essentials: (§1)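 Pools were built from human transcription factors expressed in yeast as GST fusions, captured on glutathione beads and DNA-barcoded, along with a tag-only sample. Incubation with 200 nmole of a 16-mer random double-stranded DNA library lasted 30 min at room temperature in Tris/NaCl/DTT/glycerol buffer, and was followed by washing, 0.1% formaldehyde crosslinking, proximity ligation, PCR amplification and Illumina NextSeq500 sequencing. Binding signal is the quotient of each hexamer's read frequency for a factor and its frequency for the tag-only sample.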

The next assay deals with T2, ELK1 (Homo sapiens, UniProt P19419 1-428).
T2 sequence: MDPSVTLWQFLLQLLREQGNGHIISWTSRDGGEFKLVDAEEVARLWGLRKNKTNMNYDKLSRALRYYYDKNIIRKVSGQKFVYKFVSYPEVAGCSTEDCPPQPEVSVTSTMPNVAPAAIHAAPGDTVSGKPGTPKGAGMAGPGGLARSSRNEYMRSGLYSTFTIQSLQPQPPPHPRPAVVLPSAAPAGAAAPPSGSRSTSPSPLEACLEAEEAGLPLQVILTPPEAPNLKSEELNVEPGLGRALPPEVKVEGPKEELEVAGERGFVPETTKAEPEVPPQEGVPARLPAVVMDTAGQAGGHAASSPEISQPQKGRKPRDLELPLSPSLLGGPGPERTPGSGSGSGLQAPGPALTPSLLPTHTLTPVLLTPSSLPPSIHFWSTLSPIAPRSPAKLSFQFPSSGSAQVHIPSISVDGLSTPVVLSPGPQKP
In a few lines:
as §1

Another assay deals with T3, GABPA (Homo sapiens, UniProt Q06546 1-454).
T3 sequence: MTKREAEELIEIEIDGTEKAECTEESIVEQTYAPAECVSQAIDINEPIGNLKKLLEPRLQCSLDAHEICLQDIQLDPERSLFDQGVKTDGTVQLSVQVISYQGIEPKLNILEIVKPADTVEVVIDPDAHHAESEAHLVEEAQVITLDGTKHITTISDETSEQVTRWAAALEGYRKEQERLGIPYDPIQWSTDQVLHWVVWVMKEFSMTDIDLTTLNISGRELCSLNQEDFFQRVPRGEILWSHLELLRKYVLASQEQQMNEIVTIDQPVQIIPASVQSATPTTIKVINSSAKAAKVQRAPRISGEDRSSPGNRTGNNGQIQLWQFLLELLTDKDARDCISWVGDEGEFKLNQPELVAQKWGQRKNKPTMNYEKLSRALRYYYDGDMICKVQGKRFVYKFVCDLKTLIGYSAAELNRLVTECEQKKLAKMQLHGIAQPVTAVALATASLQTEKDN
The essentials:
as §1

In a further assay the target is T4, ERG (Homo sapiens, UniProt P11308 1-479).
T4 sequence: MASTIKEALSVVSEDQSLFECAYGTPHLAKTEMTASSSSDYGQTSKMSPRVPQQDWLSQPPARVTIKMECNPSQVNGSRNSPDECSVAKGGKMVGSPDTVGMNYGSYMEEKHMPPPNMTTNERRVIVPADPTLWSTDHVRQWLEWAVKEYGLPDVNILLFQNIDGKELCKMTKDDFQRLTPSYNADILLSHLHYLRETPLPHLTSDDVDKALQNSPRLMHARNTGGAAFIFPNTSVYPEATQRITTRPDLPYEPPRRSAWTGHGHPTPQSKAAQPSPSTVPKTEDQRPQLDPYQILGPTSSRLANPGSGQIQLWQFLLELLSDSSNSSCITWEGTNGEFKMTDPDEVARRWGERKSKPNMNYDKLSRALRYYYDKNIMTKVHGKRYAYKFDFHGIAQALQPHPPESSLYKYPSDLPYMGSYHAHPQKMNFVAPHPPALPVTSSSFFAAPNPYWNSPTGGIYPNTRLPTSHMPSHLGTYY
The essentials: as §1

For another assay, the target named is ELF1 (Homo sapiens, UniProt P32519 1-619). The essentials:
as §1

For another assay, the target named is T5, EHF (Homo sapiens, UniProt Q9NZC4 1-300).
T5 sequence: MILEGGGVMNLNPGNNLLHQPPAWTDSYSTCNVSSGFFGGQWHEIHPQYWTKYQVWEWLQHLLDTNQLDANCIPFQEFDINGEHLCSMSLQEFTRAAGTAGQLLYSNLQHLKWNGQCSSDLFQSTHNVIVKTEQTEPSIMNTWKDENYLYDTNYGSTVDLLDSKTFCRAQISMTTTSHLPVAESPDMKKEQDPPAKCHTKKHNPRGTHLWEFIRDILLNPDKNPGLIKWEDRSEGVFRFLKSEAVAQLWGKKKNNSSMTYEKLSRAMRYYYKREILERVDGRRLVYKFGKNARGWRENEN
The essentials: as §1

The target in assay [1] is SPI1 (Homo sapiens, UniProt P17947 1-270). The essentials:
as §1

For a further assay, the target named is SPIB (Homo sapiens, UniProt Q01892 1-262). The essentials:
as §1

A further assay concerns the target T6, ELK3 (Homo sapiens, UniProt P41970 1-407).
T6 sequence: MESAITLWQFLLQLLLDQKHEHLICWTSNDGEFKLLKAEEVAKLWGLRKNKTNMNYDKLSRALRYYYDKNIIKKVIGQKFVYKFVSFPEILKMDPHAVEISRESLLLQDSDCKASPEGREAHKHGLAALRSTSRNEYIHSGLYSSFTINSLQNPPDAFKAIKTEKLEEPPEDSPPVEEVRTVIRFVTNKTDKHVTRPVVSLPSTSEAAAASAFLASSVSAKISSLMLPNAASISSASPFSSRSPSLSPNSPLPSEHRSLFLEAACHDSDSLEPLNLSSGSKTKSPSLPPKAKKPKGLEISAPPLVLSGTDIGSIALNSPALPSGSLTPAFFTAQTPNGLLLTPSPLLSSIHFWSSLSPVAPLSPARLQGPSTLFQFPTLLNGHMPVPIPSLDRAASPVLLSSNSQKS
In a few lines:
as §1

Assay [2] has as its target SPI1 (Homo sapiens, UniProt P17947 1-270). The essentials:
as §1
This is another data set of the same source.

Chain of ELF1 (P32519 whole entry): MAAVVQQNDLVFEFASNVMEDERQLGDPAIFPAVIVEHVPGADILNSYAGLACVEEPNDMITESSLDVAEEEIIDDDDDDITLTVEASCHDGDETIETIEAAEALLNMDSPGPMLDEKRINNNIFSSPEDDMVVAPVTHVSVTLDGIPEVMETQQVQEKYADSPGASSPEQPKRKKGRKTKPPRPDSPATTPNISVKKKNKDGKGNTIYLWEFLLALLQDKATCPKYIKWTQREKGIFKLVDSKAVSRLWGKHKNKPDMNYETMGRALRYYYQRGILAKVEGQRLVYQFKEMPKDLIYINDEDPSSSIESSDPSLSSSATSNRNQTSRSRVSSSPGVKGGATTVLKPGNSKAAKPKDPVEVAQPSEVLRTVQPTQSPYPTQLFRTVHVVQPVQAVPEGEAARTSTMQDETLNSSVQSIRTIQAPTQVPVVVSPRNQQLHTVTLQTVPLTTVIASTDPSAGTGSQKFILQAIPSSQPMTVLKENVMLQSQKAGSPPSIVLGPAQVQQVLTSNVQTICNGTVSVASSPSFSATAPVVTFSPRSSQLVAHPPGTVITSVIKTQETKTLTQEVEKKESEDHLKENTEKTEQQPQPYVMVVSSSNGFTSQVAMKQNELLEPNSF
Chain of SPIB (Q01892 whole entry): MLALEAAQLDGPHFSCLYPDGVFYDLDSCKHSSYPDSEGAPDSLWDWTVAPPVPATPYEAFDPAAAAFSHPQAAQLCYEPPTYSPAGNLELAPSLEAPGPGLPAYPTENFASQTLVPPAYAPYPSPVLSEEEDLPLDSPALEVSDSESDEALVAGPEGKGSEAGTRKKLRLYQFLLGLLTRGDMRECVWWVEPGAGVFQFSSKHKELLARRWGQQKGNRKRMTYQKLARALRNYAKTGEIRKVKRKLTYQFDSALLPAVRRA

Regarding AGCTTA, the binding signal with FLI1 is 1.06 fold enrichment (6-mer frequency, TF over GST control); in the assay with ELK1, 1.12 fold enrichment (6-mer frequency, TF over GST control); with GABPA it was 1.12 fold enrichment (6-mer frequency, TF over GST control); with ERG it was 1.13 fold enrichment (6-mer frequency, TF over GST control); with ELF1 it was 1.11 fold enrichment (6-mer frequency, TF over GST control); in the assay with EHF, 1.1 fold enrichment (6-mer frequency, TF over GST control). The binding signal with SPI1 [1] was 1.14 fold enrichment (6-mer frequency, TF over GST control); with SPIB it was 1.21 fold enrichment (6-mer frequency, TF over GST control); with ELK3 it was 1.11 fold enrichment (6-mer frequency, TF over GST control).
With ATTCAC, the binding signal was 1.23 fold enrichment (6-mer frequency, TF over GST control) with FLI1; 1.2 fold enrichment (6-mer frequency, TF over GST control) with ELK1; 1.22 fold enrichment (6-mer frequency, TF over GST control) in the assay with GABPA; 1.27 fold enrichment (6-mer frequency, TF over GST control) with ERG; 1.34 fold enrichment (6-mer frequency, TF over GST control) with ELF1; 1.2 fold enrichment (6-mer frequency, TF over GST control) with EHF. Also, the binding signal in the assay with SPI1 [1] was 1.16 fold enrichment (6-mer frequency, TF over GST control); with SPIB it was 1.2 fold enrichment (6-mer frequency, TF over GST control); with ELK3, 1.35 fold enrichment (6-mer frequency, TF over GST control).
With CTCGTT, the binding signal with FLI1 is 1.18 fold enrichment (6-mer frequency, TF over GST control); with ELK1, 1.31 fold enrichment (6-mer frequency, TF over GST control); with GABPA it was 1.26 fold enrichment (6-mer frequency, TF over GST control); with ERG it was 1.25 fold enrichment (6-mer frequency, TF over GST control); with ELF1, 1.27 fold enrichment (6-mer frequency, TF over GST control); in the assay with EHF, 1.27 fold enrichment (6-mer frequency, TF over GST control). Further, the binding signal in the assay with SPI1 [1] is 1.35 fold enrichment (6-mer frequency, TF over GST control); with SPIB it was 1.24 fold enrichment (6-mer frequency, TF over GST control); in the assay with ELK3 it was 1.15 fold enrichment (6-mer frequency, TF over GST control).
Take CTCCTT: the binding signal is 1.92 fold enrichment (6-mer frequency, TF over GST control) with FLI1; 1.72 fold enrichment (6-mer frequency, TF over GST control) in the assay with ELK1; 1.7 fold enrichment (6-mer frequency, TF over GST control) with GABPA; 1.82 fold enrichment (6-mer frequency, TF over GST control) with ERG; 1.94 fold enrichment (6-mer frequency, TF over GST control) with ELF1; 1.64 fold enrichment (6-mer frequency, TF over GST control) with EHF. Also, the binding signal is 1.71 fold enrichment (6-mer frequency, TF over GST control) in the assay with SPI1 [1]; 1.82 fold enrichment (6-mer frequency, TF over GST control) in the assay with SPIB; 1.65 fold enrichment (6-mer frequency, TF over GST control) with ELK3.
As for ATTTTA, the binding signal with FLI1 was 1.32 fold enrichment (6-mer frequency, TF over GST control); in the assay with ELK1 it was 1.16 fold enrichment (6-mer frequency, TF over GST control); in the assay with GABPA, 1.3 fold enrichment (6-mer frequency, TF over GST control); with ERG, 1.29 fold enrichment (6-mer frequency, TF over GST control); with ELF1, 1.29 fold enrichment (6-mer frequency, TF over GST control); with EHF it was 1.32 fold enrichment (6-mer frequency, TF over GST control). Moreover, the binding signal with SPI1 [1] is 1.34 fold enrichment (6-mer frequency, TF over GST control); with SPIB it was 1.35 fold enrichment (6-mer frequency, TF over GST control); with ELK3, 1.31 fold enrichment (6-mer frequency, TF over GST control).
On to ACTTCC, for which the binding signal with FLI1 is 7.89 fold enrichment (6-mer frequency, TF over GST control); with ELK1 it was 8.92 fold enrichment (6-mer frequency, TF over GST control); with GABPA, 7.33 fold enrichment (6-mer frequency, TF over GST control); with ERG, 10 fold enrichment (6-mer frequency, TF over GST control); in the assay with ELF1 it was 7.99 fold enrichment (6-mer frequency, TF over GST control); with EHF, 8.81 fold enrichment (6-mer frequency, TF over GST control). Also, the binding signal with SPI1 [2] is 12.7 fold enrichment (6-mer frequency, TF over GST control); with SPIB, 8.52 fold enrichment (6-mer frequency, TF over GST control); with ELK3, 9.72 fold enrichment (6-mer frequency, TF over GST control).
Consider TTTCCG, for which the binding signal in the assay with FLI1 is 3.86 fold enrichment (6-mer frequency, TF over GST control); with ELK1, 3.68 fold enrichment (6-mer frequency, TF over GST control); with GABPA it was 3.28 fold enrichment (6-mer frequency, TF over GST control); in the assay with ERG it was 4.93 fold enrichment (6-mer frequency, TF over GST control); with ELF1, 3.41 fold enrichment (6-mer frequency, TF over GST control); with EHF it was 3.75 fold enrichment (6-mer frequency, TF over GST control). The binding signal in the assay with SPI1 [2] was 3.47 fold enrichment (6-mer frequency, TF over GST control); with SPIB, 3.89 fold enrichment (6-mer frequency, TF over GST control); with ELK3 it was 4.01 fold enrichment (6-mer frequency, TF over GST control).
